Measurements published in PubChem BioAssay AID623996 (NMMLSC, 2012).
Measured potencies and affinities stand elsewhere. The source made the active and inactive calls.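 Rule for the calls: active = fitted concentration giving half the maximal Nile Red retention below 100 µM; inactive = the rest.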

Biological target: Multidrug resistance protein CDR1 (Candida albicans) (UniProt P43071)
Experiment: Candida albicans Cdr1 pump inhibition curves – singleplex, Cherry Pick2 set, dose response (AID 623996)
Settings: S. cerevisiae AD/CaCDR1, Nile Red efflux inhibition, flow cytometry; series mostly up to 100 µM

Multidrug resistance protein CDR1 (Candida albicans), sequence (P43071 whole entry, looked up): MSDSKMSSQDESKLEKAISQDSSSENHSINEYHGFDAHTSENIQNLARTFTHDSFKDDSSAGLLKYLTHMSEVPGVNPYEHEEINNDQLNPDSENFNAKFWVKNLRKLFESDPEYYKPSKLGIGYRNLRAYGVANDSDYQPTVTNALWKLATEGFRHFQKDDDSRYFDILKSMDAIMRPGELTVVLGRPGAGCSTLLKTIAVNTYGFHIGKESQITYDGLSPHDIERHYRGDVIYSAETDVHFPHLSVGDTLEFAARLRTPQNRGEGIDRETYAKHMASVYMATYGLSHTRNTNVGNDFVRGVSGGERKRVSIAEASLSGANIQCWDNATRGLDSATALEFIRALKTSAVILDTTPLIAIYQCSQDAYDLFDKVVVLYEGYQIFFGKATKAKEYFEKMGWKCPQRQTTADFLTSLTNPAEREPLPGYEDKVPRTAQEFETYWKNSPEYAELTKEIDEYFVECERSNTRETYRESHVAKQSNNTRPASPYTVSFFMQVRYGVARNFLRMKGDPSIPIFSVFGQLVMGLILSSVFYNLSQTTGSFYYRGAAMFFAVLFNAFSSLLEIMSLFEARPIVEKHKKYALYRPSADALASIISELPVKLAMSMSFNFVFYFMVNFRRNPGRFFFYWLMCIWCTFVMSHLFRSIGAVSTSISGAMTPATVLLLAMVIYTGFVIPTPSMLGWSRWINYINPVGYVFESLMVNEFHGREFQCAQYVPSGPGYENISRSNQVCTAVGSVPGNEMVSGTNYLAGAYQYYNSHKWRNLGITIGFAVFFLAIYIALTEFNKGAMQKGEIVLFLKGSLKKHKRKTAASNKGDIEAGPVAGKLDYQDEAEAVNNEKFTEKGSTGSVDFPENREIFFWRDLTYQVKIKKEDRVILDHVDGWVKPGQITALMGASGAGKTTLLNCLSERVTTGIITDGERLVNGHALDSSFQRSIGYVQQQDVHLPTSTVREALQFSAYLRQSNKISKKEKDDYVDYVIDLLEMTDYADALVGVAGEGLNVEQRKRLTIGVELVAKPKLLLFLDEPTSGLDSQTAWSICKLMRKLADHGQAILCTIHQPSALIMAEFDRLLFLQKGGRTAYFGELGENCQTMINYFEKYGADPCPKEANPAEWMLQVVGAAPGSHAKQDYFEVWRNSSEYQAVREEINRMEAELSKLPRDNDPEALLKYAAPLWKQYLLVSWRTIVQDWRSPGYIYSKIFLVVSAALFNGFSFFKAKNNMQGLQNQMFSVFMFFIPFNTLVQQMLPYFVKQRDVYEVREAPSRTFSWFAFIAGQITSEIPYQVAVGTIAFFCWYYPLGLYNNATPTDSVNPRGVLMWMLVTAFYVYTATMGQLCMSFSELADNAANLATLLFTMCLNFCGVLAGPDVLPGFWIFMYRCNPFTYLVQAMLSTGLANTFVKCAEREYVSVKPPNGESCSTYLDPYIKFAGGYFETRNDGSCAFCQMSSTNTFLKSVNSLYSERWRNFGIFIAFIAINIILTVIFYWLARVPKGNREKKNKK

SMILES	outcome
NS(=O)(=O)c1ccc(N2N=C(c3ccccc3)CC2c2ccc(F)cc2)cc1 (stereo unspecified)	inactive
O=C(/C=C/c1cccs1)N1CCC2(CC1)Oc1ccc(F)cc1C(=O)C21CC(c2ccccc2)=NO1 (stereo unspecified)	inactive
COc1ccc(C2CC(c3cccc(OC)c3)=NN2c2ccc(S(N)(=O)=O)cc2)cc1 (stereo unspecified)	inactive
NC1=NC[C@H](Cc2ccccc2)N1CCCCC1CCCCC1	inactive
Cc1ccc(O)c(C(=O)c2cnc3c(c2)CN(C)C(=O)N3)c1	inactive
O=C(CSc1nnc(Cc2cccs2)n1Cc1ccco1)Nc1ccc(Br)cc1	inactive
O=C(C[n+]1cc(-c2ccc(Cl)cc2)n2c1CCC2)N1c2ccccc2Sc2ccccc21	inactive
O=C(c1ccc2c(c1)OCO2)N1CCC2(CC1)Oc1ccc(F)cc1C(=O)C21CC(c2ccccc2)=NO1 (stereo unspecified)	inactive
Cc1ccc(C)c(N2CCN(C(=O)C3CCCN(c4ncnc5c4nc4n5CCCCC4)C3)CC2)c1 (stereo unspecified)	inactive
CN1Cc2cc(C(=O)c3ccccc3O)cnc2NC1=O	inactive
COc1ccc(C2CC(c3ccccc3C(F)(F)F)=NN2c2ccc(S(N)(=O)=O)cc2)cc1 (stereo unspecified)	inactive
CC(C)C(=O)N1CCN(c2ccccc2NC(=O)c2ccc3c(c2)OCCO3)CC1	inactive
O=C(C1CCCN(c2ncnc3c2nc2n3CCCCC2)C1)N1CCN(c2cccc(Cl)c2)CC1 (stereo unspecified)	inactive
COc1ccc(CNC(=O)C(C#N)c2nc3ccccc3nc2N2CCN(C)CC2)cc1 (stereo unspecified)	inactive
CCc1ccc(C2=NN(c3ccc(S(N)(=O)=O)cc3)C(c3ccc(F)cc3)C2)cc1 (stereo unspecified)	inactive
NC1=NC[C@@H](Cc2ccc(O)cc2)N1CCCCC1CCCCC1	inactive

SMILES	outcome
COc1cc(OC)c2ccc(=O)oc2c1C(CCN1CCCC(C)C1)c1ccc(N(C)C)cc1 (stereo unspecified)	inactive
COc1cc(OC)c2c(-c3ccccc3)cc(=O)oc2c1C(CCN1CCCC(C)C1)c1ccc(N(C)C)cc1 (stereo unspecified)	inactive
CCC(Cc1ccccc1)OC(=O)c1ccccc1C(=O)O (stereo unspecified)	inactive
NC1=NC[C@H](Cc2ccc(O)cc2)N1CCCCC1CCCCC1	inactive
Cc1cc(C)c2sc(N(CCCN(C)C)C(=O)c3ccc(Br)s3)nc2c1	inactive
COc1ccc(CN2C(=O)C(C)Nc3ncnc(N4CCN(c5ccccc5)CC4)c32)cc1 (stereo unspecified)	inactive
NS(=O)(=O)c1ccc(N2N=C(c3ccc(Br)cc3)CC2c2ccc(F)cc2)cc1 (stereo unspecified)	inactive
COc1ccc(CCOC(=O)c2ccc(N)c([N+](=O)[O-])c2)cc1	inactive
O=C(C[n+]1cc(-c2ccc(F)cc2)n2c1CCC2)N1c2ccccc2Sc2ccccc21	inactive
CCCCN1Cc2cc(C(=O)c3cc(F)ccc3O)cnc2NC1=O	inactive
Cc1ccc2sc(N(CCCN(C)C)C(=O)c3ccc(Br)s3)nc2c1C	inactive
O=C(C1CCCN(c2ncnc3c2nc2n3CCCCC2)C1)N1CCN(c2ccccc2F)CC1 (stereo unspecified)	inactive
O=C(NCCC1=CCCCC1)C1CCC(CNc2nc(=S)[nH]c3ccccc23)CC1 (stereo unspecified)	inactive
CCOc1cccc2sc(NC(=O)c3ccc(Br)s3)nc12	inactive
Cc1ccc(C2CC(c3ccccc3)=NN2c2ccc(S(N)(=O)=O)cc2)cc1 (stereo unspecified)	inactive
